Screens: PubChem, The Scripps Research Institute Molecular Screening Center
GPR151 ag: activators of human GPR151, primary screen, cell-based, PathHunter beta-arrestin, luminescence; PathHunter beta-arrestin GPR151 cells; activation, % at 11.2 µM; 1% of 650,000 active; AID 1508602, 2020; in the data active means activation above about 4.9%;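 further: 0% = median of compound wells and 100% = cells with positive control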
FBW7 act: FBW7 E3 ligase activators, primary screen, biochemical, AlphaScreen, human; AlphaScreen FBW7–phospho-cyclin E peptide binding, activator screen; AID 1259310, 2017; F-box/WD repeat-containing protein 7 (Homo sapiens), Q969H0; normalized activity (activation), % at 26.1 µM; 0.13% of 650,000 active; in the data active means normalized activity above about 1.9%;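 further: purified mutant Fbw7 with reduced substrate affinity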
TEAD-YAP inh: TEAD-YAP interaction inhibition, primary screen, TEAD-YAP interaction inhibitor project, luminescence, HEK-TIYL cells. TEAD-Gal4/YAP UAS-luciferase luminescence. inhibition, % at 9.12 µM. 1.4% of 640,000 active. AID 1259422, 2018; in the data active means inhibition above about 32%;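 further: 0% = median of test compound wells and 100% = reference inhibitor wells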
MITF primary: MITF inhibitors, primary screen, biochemical, AlphaScreen, human | 0.91% of 650,000 active | Microphthalmia-associated transcription factor (Homo sapiens), O75030 | AlphaScreen MITF homodimerization, bead proximity signal | AID 1259374, 2018 | inhibition, % at 2.6 µM; in the data active means inhibition above about 50%;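 further: 0% = vehicle wells with protein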
Target sequence (O75030 whole entry, looked up): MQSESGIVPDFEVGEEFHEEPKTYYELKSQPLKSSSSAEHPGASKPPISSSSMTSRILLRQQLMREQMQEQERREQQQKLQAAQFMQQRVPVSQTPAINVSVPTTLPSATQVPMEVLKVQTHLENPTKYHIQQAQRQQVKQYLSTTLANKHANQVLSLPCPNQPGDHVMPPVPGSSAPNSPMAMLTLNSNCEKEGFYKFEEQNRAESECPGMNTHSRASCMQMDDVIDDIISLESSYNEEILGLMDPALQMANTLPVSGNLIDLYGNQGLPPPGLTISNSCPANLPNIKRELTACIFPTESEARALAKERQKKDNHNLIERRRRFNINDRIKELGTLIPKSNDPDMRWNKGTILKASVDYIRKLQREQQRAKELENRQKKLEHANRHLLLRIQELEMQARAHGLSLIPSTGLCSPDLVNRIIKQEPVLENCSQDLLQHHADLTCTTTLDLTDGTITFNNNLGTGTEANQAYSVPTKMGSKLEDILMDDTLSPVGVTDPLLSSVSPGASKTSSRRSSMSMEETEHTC
* hit, by the source's call. Hits are enriched below; roughly 3.5% of the tested compounds scored in any of these assays.

SMILES | GPR151 ag | FBW7 act | TEAD-YAP inh | MITF primary
COc1ccc(-c2nc(SCC(=O)Nc3ccc4ccccc4c3)n[nH]2)cc1 | 0 | 0 | 5 | -7
Cc1cc(NC2CCN(Cc3ccccc3)CC2)nc(Nc2cnccn2)n1 | -2 | 0 | 2 | 0
CC(=O)N1/C(=C/c2ccc(N(C)C)cc2)C(=O)c2ccccc21 | -1 | 0 | 46* | 43
COc1ccc(-c2cc(CC(=O)NCc3ccc(Cl)cc3)no2)cc1OC | 2 | 0 | 47* | -1
CN(C)c1ccc(-c2nc3ccccc3n2CCCOc2ccccc2)cc1 | -1 | 0 | -56 | 13
O=C(CSc1ccc(-c2ccccn2)nn1)Nc1ccc(F)c(F)c1 | -2 | -2 | -1 | 17
O=C(c1ccc2c(=O)n(CCc3ccccc3)c(SCc3cccc([N+](=O)[O-])c3)nc2c1)N1CCCC1 | 2 | 0 | 10 | 18
CCOC(=O)C1CCN(c2c(NCc3ccc(F)cc3)c(=O)c2=O)CC1 | -2 | 0 | 64* | 12
Cc1ccc(NCc2nc3ccccc3n2C)cc1 | -5 | 0 | 35* | 23
Fc1ccc2c(c1)nc(NCc1ccccc1)c1nccn12 | -3 | 0 | -9 | 13
COc1ccccc1C1(O)CCN(Cc2cccnc2)CC1 | 0 | 0 | 7 | 6
Cc1ccc(OCC(=O)c2ccc(O)cc2O)cc1 | -7 | 0 | -4 | 2
Cn1cc(-c2nc(Nc3ccc(-n4cnc(N5CCC(O)CC5)n4)cc3)ncc2Cl)cn1 | -1 | 0 | 72* | 24
Cc1ccc(Nc2nc(-c3ccc(C)cc3)nc3ccccc23)cc1 | -2 | 0 | 7 | 12
COc1cccc(NC(=O)CSc2nnc(-c3ccc(Cl)c(Cl)c3)n2N)c1 | 2 | 0 | 3 | 0
O=C(/C=C/c1ccco1)NCCCNC(=O)/C=C/c1ccco1 | 0 | 0 | -6 | 27
OCCC1CN(C/C(Cl)=C/c2ccccc2)CCN1Cc1ccsc1 (stereo unspecified) | -1 | 0 | 7 | 8
COc1ccc(C(=O)Nc2sc3c(c2C(=O)O)CC(C)(C)OC3)cc1OC | 0 | 0 | 40* | -18
CCC(CC)C(=O)Nc1cccc(C(=O)Nc2ccc3c(c2)OCCO3)c1 | 1 | 0 | -66 | 9
O=C(OC1CCOC1=O)c1ccc(S(=O)(=O)N2CCCCC2)cc1 (stereo unspecified) | 2 | 0 | 7 | 6
CN(Cc1ccccc1)C(=O)CCC1CCN(C(=O)[C@@H]2C[C@H]2c2ccccc2)CC1 | -1 | 0 | 17 | -5
Cc1sc2nc(C(C)C)n3c(=S)[nH]nc3c2c1C | -9 | 0 | 55* | -5
CCOC(=O)CNc1ncnc2scc(-c3ccccc3)c12 | 0 | 0 | 35* | 2
COc1ccc(C(NC(=O)c2cccc(OC)c2)c2cc(Cl)c3cccnc3c2O)cc1 (stereo unspecified) | -1 | 0 | 1 | 10
CCSc1nnc(NC(=O)C2CCCO2)s1 (stereo unspecified) | -1 | 0 | -28 | 4
SMILES | GPR151 ag | FBW7 act | TEAD-YAP inh | MITF primary
Cc1ncn(-c2ccc(Nc3ncc4cccc(-c5ccncc5)c4n3)cc2)n1 | 2 | 1 | 45* | 4
CCOc1ccc(NC(=O)c2cc(OC)nc3ccccc23)cc1 | -1 | 0 | 52* | 6
c1cncc(CNc2nc(Nc3ccc(N4CCOCC4)cc3)c3ncn(-c4ccsc4)c3n2)c1 | 0 | 0 | 20 | 9
Nc1nc(NCCOc2ccccc2)cc(Nc2ccc(N3CCOCC3)cc2)n1 | 2 | 0 | -8 | 17
Cc1cccc(OCCOC(=O)c2ccc(S(C)(=O)=O)c([N+](=O)[O-])c2)c1 | 0 | 0 | 38* | 7
COc1cc(OC)cc(C(=O)O/N=C(\N)c2ccc(I)cc2)c1 | 5 | 0 | -5 | -1
COc1cccc(/C=N/NC(=O)c2nnn(-c3nonc3N)c2C)c1O | 1 | 0 | 75* | 5
O=S(=O)(N/N=C/c1cc(Br)cc(Br)c1O)c1ccccc1 | -1 | 0 | -12 | -9
COc1ccccc1-c1nnc(SCc2nc3ccccc3[nH]2)n1C | 0 | 0 | 7 | 7
Cc1cc(C)cc(NS(=O)(=O)c2ccc3c4c2CC(=O)N4CC(C)S3)c1 (stereo unspecified) | 0 | 0 | 34* | 2
CC(C)(C)C1(C)OC(=O)C(=Cc2ccc(Br)o2)C(=O)O1 (stereo unspecified) | 0 | 0 | -11 | 69*
CC(=O)N1CCc2ccc(NS(=O)(=O)c3ccc(C(C)(C)C)cc3)cc21 | 2 | 0 | 32* | 7
COc1cc(OC)c(OC)cc1/C=C1\C(=O)NC(=S)N(c2cccc(F)c2)C1=O | -2 | 0 | 6 | 54*
CCOCCCNCC(O)COc1c(Cl)cccc1Cl (stereo unspecified) | -1 | 0 | 52* | 30
COc1cc(OC)cc(C(=O)Nc2ccc(N3CCN(C(=O)C(C)C)CC3)cc2)c1 | -1 | 0 | 47* | -2
CCOCc1cc(CN2CCOCC2)c(O)c2ncccc12 | -1 | -1 | -3 | 86*
N#Cc1cc(-c2cccnc2)no1 | 2 | 0 | 6 | 5
CCC(=O)NC(c1ccco1)c1cc(Cl)c2cccnc2c1O (stereo unspecified) | 0 | 0 | 37* | 38
CC(=O)Nc1cc(OC(C)=O)c2nonc2c1OC(C)=O | -5 | -2 | 99* | 39
CCOC(=O)N1CCN(C(c2ccccn2)c2ccc3cccnc3c2O)CC1 (stereo unspecified) | -2 | 0 | 7 | 91*
Cc1cccc(N2C(=O)CC(Nc3ccc(F)cc3)C2=O)c1 (stereo unspecified) | 0 | 0 | 9 | 10
COc1cccc(CSc2nncn3c2cc2oc(C)cc23)c1 | -1 | 24* | -5 | 6
O=C1c2ccccc2C2OCc3ccccc3N12 (stereo unspecified) | -3 | 0 | -28 | 8
CC(C)(C)CC(C)(C)c1ccc(OCCOCC[N+](C)(C)Cc2ccccc2)cc1 | 2 | 0 | 54* | 6
O=C(N/N=C/c1ccco1)c1cc(Cl)ccc1O | -1 | 0 | -16 | 2
SMILES | GPR151 ag | FBW7 act | TEAD-YAP inh | MITF primary
CC(C)c1ccc(C2C(C#N)=C(N)OC(N)=C2C#N)cc1 | 0 | 0 | -2 | -7
CC(=O)Oc1ccc(CC2(C)C(=O)Nc3c(-c4ccco4)cccc32)cc1 (stereo unspecified) | -1 | 0 | 7 | 14
CN(C)CCN(Cc1ccccc1)Cc1ccc(O)cc1 | -1 | 0 | -1 | 33
CCCNC(=O)C1CCC(Cn2c(=O)c3sccc3n(Cc3ccc(F)cc3)c2=O)CC1 (stereo unspecified) | 1 | 0 | 4 | 10
CNC(=O)c1ccccc1Nc1cc(Nc2ccc(OC3CCN(C)CC3)cc2OC)ncc1C(F)(F)F | 0 | 0 | 74* | 14
COc1ccc(-n2c(SCC(=O)Nc3ccc([N+](=O)[O-])cc3Cl)nc3[nH]ncc3c2=O)cc1 | 0 | 0 | 32* | 5
